# Screens deposited in PubChem by The Scripps Research Institute Molecular Screening Center.
# SF-1 inh: inhibitors of human nuclear receptor SF-1 | AID 525 | CHO-K1 Gal4-SF-1 LBD luciferase reporter | inhibition, % at 10 µM | Q13285 | 0.55% of 65,000 active;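 active means inhibition above the mean inhibition of all tested compounds plus 3 SD, cut at about 48% in these data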;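 further: 0% = SF-1 transfected cells with DMSO and 100% = mock-transfected cells lacking SF-1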
# Target sequence (Q13285 whole entry, looked up, the tested form may be a part): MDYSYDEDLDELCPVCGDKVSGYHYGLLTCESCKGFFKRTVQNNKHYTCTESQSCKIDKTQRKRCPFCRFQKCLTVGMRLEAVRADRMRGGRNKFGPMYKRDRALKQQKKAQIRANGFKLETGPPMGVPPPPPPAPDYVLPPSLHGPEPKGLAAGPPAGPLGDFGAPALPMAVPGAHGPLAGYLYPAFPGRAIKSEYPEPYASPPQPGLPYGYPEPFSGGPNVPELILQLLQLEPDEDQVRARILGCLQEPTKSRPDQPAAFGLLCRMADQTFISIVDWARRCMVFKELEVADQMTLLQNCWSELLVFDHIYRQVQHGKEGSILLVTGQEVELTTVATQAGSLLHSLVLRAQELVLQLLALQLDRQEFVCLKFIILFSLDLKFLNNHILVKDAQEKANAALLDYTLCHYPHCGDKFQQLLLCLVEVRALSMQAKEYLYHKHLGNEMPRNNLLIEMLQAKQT
# Active calls of the source: *. The entries come from a sample that favours hits as a whole.
SMILES,SF-1 inh
O=C(CSc1nnnn1C1CCCC1)Nc1cccc(NC(=O)c2ccco2)c1,-3
CCOC(=O)N1CCC(NC(=O)c2cnn3cccnc23)CC1,-16
Cc1cc(/C=N/n2cnnc2)c(C)n1-c1ccc(OCc2ccccc2F)cc1,84*
CCN(CC)c1ccc2c(c1)CCCN2,5
O=C(CN1C(=O)C2CC=C(Cl)CC2C1=O)N1CCOCC1 (stereo not given),2
O=C(OCC(=O)N1CCOCC1)C(c1ccccc1)c1ccccc1,-3
CCc1c(C#N)c(N)nc(SCC(=O)OCc2ccccc2)c1C#N,-2
c1ccc(/N=C2\N=C(Nc3ccccn3)c3ccccc32)nc1,86*
C/C(N)=C(/C#N)C(=O)COC(=O)c1cc(C)n(-c2ccc(F)cc2)c1C,-65
O=C(Nc1cccc(-c2nc3ccccc3[nH]2)c1)c1ccco1,-28
COc1ccc(CCC(=O)Nc2ccc(-c3noc(-c4ccc(OC)c(OC)c4)n3)cc2)cc1,-75
COc1ccc(CC(=O)Nc2ccc(-c3nnc(-c4ccccc4)o3)cc2)cc1OC,77*
CCn1c(-c2ccc(N(C)C)cc2)nc2ccccc21,-20
COc1cc(NC(=O)N[C@H](C(=O)O)C(C)C)cc(OC)c1,-17
COc1ccc(CC(=O)Nc2cccc(-c3nnc(-c4cccc(C)c4)o3)c2)cc1OC,93*
O=S(=O)(N1CCCCCC1)N1CCN(S(=O)(=O)N2CCOCC2)CC1,-3
Cn1nc(C(=O)NCC2CCCO2)c2ccccc2c1=O (stereo not given),6
CN(C(=O)C12CC3CC(CC(C3)C1)C2)C1CCS(=O)(=O)C1 (stereo not given),16
COC(=O)C(Cc1ccc(O)cc1)NC(=O)c1ccccc1OC (stereo not given),-3
Cc1ccccc1NC(=O)CSc1[nH]c(=O)cc(C)c1C#N,0
CCC(C)OC(=O)c1[nH]c2c(c1C)C(=O)CC(c1ccc(N(C)C)cc1)C2 (stereo not given),-57
O=C(Nc1ccc(Br)cn1)c1ccc2nccnc2c1,-69
COc1cccc(CN(Cc2cccnc2)S(=O)(=O)c2ccc(-n3cnnn3)c(C)c2)c1,4
Oc1c(CN2CCN(c3ccccn3)CC2)cc(Cl)c2cccnc12,67*
O=C(NCc1nnc(SCC(=O)N2CCC(Cc3ccccc3)CC2)o1)c1ccccc1F,-2
SMILES,SF-1 inh
O=C1CCCC2=C1C(c1ccccc1)C1=C(CCCC1=O)O2,14
COc1ccccc1NC(=O)c1cnc2n(c1=O)CCS2,-29
COc1ccc(-c2nc(-c3ccncc3)no2)cc1OC,-74
Cn1c(=O)oc2cc(S(=O)(=O)N3CCC(N4CCCCC4)CC3)ccc21,26
CCOC(=O)Cn1nnc(-c2cccc(OC)c2)n1,6
CCCC1C(c2ccc(OC)cc2)C(C#N)(C#N)C2(C#N)CC1(N)NC2=O (stereo not given),-8
Cn1c(-c2ccc(Br)o2)nc2ccccc21,-76
Cc1c(C(=O)N2CCOCC2)sc2nc(-c3ccccc3)cn12,-82
Cc1nn(-c2ccccc2)c2sc(C(=O)N(CC(=O)NC(C)(C)C)Cc3ccco3)cc12,-7
Cc1nc2cc(Cl)c(Cl)cc2nc1C,-64
COc1ccc(-c2cc(C(F)(F)F)nc(SCC(=O)Nc3cc(C)on3)n2)cc1OC,23
COc1cc(NC(=O)C2CC2)c(C(=O)O)cc1OC,-3
CCC(C(=O)N1CCc2ccccc2C1)n1nc(C)n2c(cc3occc32)c1=O (stereo not given),18
C=CCNC(=O)C1CCN(c2nc(C)cc(-c3ccccc3)n2)CC1,-102
CS(=O)(=O)c1nc(-c2cccs2)cc(C(F)(F)F)n1,70*
CCn1c(SCC(=O)NCCOc2ccccc2)nc2ccccc2c1=O,7
CCOc1ccc(-c2nc(CSCC(=O)NCc3ccco3)c(C)o2)cc1,94*
CS(=O)(=O)c1nc(-c2ccccc2)cc(C(F)(F)F)n1,52*
COC(=O)c1ccccc1NC(=O)Nc1cc(C)cc(C)n1,-8
Cc1ccc(S(=O)(=O)c2nc(-c3ccco3)oc2SCC(=O)NCC2CCCO2)cc1 (stereo not given),-8
c1ccc2nc(-c3nc4ccccc4[nH]3)ccc2c1,67*
COc1ccc(NC(=O)c2cc3ccccc3o2)cc1,-54
CSc1nc(C)cc(OCNC(=O)c2cccs2)n1,-4
Cc1nc2ccc(NC(=O)Cn3cnc4c3c(=O)n(C)c(=O)n4C)cc2s1,3
O=C(Cc1ccc(Cl)cc1)Nc1ccc(N2CCN(C(=O)c3ccco3)CC2)cc1,10
SMILES,SF-1 inh
Cc1ccccc1Cn1c2ccccc2c2cn[nH]c(=O)c21,8
CCS(=O)(=O)N1CCCC(C(=O)NC2CCC(C)CC2)C1 (stereo not given),-18
CCOC(=O)NCC(C#CCN(CC)CC)N(CC)CC (stereo not given),8
COc1ccc2c(c1)sc1nc(-c3ccccc3)cn12,89*
CCc1ccc(-c2nc(CSCC(=O)NCCCN3CCCC3=O)c(C)o2)cc1,63*
CN(C(=O)c1cccc(N2C(=O)C3CC=CCC3C2=O)c1)C1CCCCC1 (stereo not given),-6
CC1CCCCC1NS(=O)(=O)c1ccc(S(=O)(=O)NCc2ccncc2)cc1 (stereo not given),70*
O=C(O)c1cccc(COc2ccc(CO)cc2Cl)c1,94*
CCCCN1CC(C(=O)NC2CCCCC2)CC1=O (stereo not given),0
CCN(CC)CCn1c(NCc2cccc(OC)c2)nc2ccccc21,3
CCOC(=O)c1cc2cc(OC)ccc2[nH]1,-73
O=S(=O)(Nc1cccc(C(F)(F)F)c1)c1cccnc1,5
CCSc1nc2c(cnn2-c2ccc(C)cc2)c(=O)[nH]1,-10
COc1cccc(NC(=O)C2CCCN(S(=O)(=O)c3cccc4cccnc34)C2)c1 (stereo not given),4
O=C(c1ccc2c(c1)OCO2)N1CCN(c2ccc(F)cc2)CC1,-7
O=C(OC(C(=O)NCc1ccc2c(c1)OCO2)c1ccc(Cl)cc1)c1ccco1 (stereo not given),5
CCOC(=O)C1CCN(c2ncnc3c2cnn3-c2ccc(Cl)cc2)CC1,56*
CC1CCCN(Cc2nc3c(c(=O)n(C)c(=O)n3C)n2CCCc2ccccc2)C1 (stereo not given),14
Cc1csc2nc(CNS(=O)(=O)c3ccc4c(c3)CCCC4)cn12,-14
Cc1cc(C)n2c3c(c(C#N)c2n1)CCCC3,-23
Cc1cc(=O)[nH]c(N2CCCC2)n1,5
COc1ccccc1NC(=O)C1=C(C)Nc2nc(CCCO)nn2C1c1ccc2c(c1)OCO2 (stereo not given),-12
COc1cccc(NC(=O)CN2CCN(c3ccccc3F)CC2)c1,-14
CC(=O)c1sc(NC(=O)C2(F)C(F)(F)C(F)(F)C(F)(F)C(F)(F)C2(F)F)nc1C,93*
COc1ccc(N2CCN(CCNC(=O)CCNS(=O)(=O)c3cccs3)CC2)cc1,-10
SMILES,SF-1 inh
COc1ccccc1C(=O)NCc1ccc2c(c1)OCO2,28
COC(=O)C1C(O)=C(C=NCC(C)N=CC2=C(O)C(C(=O)OC)C(C)(C)CC2=O)C(=O)CC1(C)C (stereo not given),-4
COc1ccc(C(=O)Nc2nc3ccccc3[nH]2)cc1OC,-50
CCOC(=O)C(C(=O)OCC)C(=O)c1cc(OC)c(OC)c(OC)c1,-1
ClC(Br)=C(n1cnc2ccccc21)n1cnc2ccccc21,10
O=C(NCC1CCCO1)c1ccc2nc(N3CCCCC3)sc2c1 (stereo not given),-54
O=C(C1COc2ccccc2O1)N1CCc2ccccc21 (stereo not given),-54
CCOc1ccccc1C(=O)N1CCN=C1SC,6
Cc1ccc(OCCSc2nnc(-c3ccncc3)n2C)cc1,6
O=S(=O)(c1ccc(Cl)s1)N1CCN(C/C=C/c2ccccc2)CC1,1
